Values joined by “and” are separate entries in the source; they are usually repeats but may differ in a detail not shown here. Equal entries are not always repeated. Inconclusive results are not listed. Active and inactive are the calls of the source. Unless noted, calls come from the whole dose curve; as a rule, active = well fitted curve in the direction sought with a large enough effect; inconclusive = small, poorly fitted or top-dose-only effect, or another doubt; inactive = no such curve, though single readings can be large; an effect the other way counts as inactive or inconclusive.
Assays:
[1] = qHTS for Inhibitors of the Functional Ribonucleoprotein Complex (vRNP) of Lassa (LASV) Arenavirus: LASV Primary Screen - GLuc reporter signal (AID 1347082; calls by dose curve; tested in HEK293 reporter line; note: % is set by controls: 0 for no effect and ±100 for the full control effect; nearly all actives have a fitted effect of over 60% in size)
[2] = qHTS for Inhibitors of the Functional Ribonucleoprotein Complex (vRNP) of Lassa (LASV) Arenavirus: Viability assay - alamar blue signal for LASV Primary Screen (AID 1347083; calls by dose curve; tested in HEK293 reporter line; note: % is set by controls: 0 for no effect and ±100 for the full control effect; nearly all actives have a fitted effect of over 80% in size)
[3] = qHTS for Inhibitors of the Functional Ribonucleoprotein Complex (vRNP) of Lymphocytic Choriomeningitis Arenaviruses (LCMV): Viability assay - alamar blue signal for LCMV Primary Screen (AID 1347085; calls by dose curve; tested in HEK293 reporter line; note: % is set by controls: 0 for no effect and ±100 for the full control effect; nearly all actives have a fitted effect of over 80% in size)
[4] = target: Nucleoprotein (Lymphocytic choriomeningitis virus (strain Armstrong)) (UniProt P09992); experiment: qHTS for Inhibitors of the Functional Ribonucleoprotein Complex (vRNP) of Lymphocytic Choriomeningitis Arenaviruses (LCMV): LCMV Primary Screen - GLuc reporter signal (AID 1347086; calls by dose curve; note: % is set by controls: 0 for no effect and ±100 for the full control effect; nearly all actives have a fitted effect of over 70% in size)
Nucleoprotein (Lymphocytic choriomeningitis virus (strain Armstrong)), sequence (P09992 whole entry, looked up): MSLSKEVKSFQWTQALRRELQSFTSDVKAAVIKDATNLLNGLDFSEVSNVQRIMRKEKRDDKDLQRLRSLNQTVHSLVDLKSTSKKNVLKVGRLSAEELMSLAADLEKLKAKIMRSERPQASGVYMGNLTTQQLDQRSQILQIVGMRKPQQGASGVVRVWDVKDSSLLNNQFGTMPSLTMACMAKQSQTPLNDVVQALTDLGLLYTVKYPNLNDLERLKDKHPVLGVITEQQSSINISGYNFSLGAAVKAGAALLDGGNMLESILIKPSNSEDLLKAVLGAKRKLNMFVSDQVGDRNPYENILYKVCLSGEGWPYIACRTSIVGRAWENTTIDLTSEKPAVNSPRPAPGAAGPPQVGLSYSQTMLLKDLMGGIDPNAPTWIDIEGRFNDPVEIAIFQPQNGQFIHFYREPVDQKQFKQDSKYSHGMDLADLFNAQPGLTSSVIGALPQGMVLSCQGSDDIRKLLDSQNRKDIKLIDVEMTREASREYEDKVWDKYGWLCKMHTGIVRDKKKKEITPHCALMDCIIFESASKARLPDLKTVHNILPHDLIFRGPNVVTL

[5] = Primary qHTS for inhibitors of SARS-S pseudo-typed particle cell entry (AID 1479145; calls by dose curve; note: % is set by controls: 0 for no effect and ±100 for the full control effect; nearly all actives have a fitted effect of over 45% in size)
[6] = Primary qHTS for Huh7 cytotoxicity: counterscreen for inhibitors of MERS-S pseudotyped particle cell entry (AID 1479147; calls by dose curve); settings: outcome: dose series up to 57.1 µM unless noted
[7] = Primary qHTS for inhibitors of MERS-S pseudo-typed particle cell entry (AID 1479149; calls by dose curve; note: potency is the fitted concentration of half-maximal effect; nearly all actives have a fitted effect of over 60% in size)
[8] = Primary qHTS for Vero E6 cytotoxicity: counterscreen for inhibitors of SARS-S pseudo-typed particle cell entry (AID 1479150; calls by dose curve); settings: outcome: dose series up to 57.1 µM unless noted
[9] = Confirmatory qHTS to identify inhibitors of SARS-CoV-2 cell entry (AID 1645844; calls by dose curve; note: potency is the fitted concentration of half-maximal effect; nearly all actives have a fitted effect of over 45% in size)
Method in brief: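 HEK293-ACE2 cells were pretreated 1 h with compound, then infected with MLV-based pseudoparticles bearing C-terminally truncated Wuhan-Hu-1 spike for 48 h at 37C; luciferase luminescence normalized to spike PP and bald PP wells.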

[10] = Cytotoxicity counterscreen for inhibitors of SARS-CoV-2 cell entry (AID 1645845; calls by dose curve; note: % is set by controls: 0 for no effect and ±100 for the full control effect; nearly all actives have a fitted effect of over 50% in size)
Method in brief: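 HEK293-ACE2 cells (Expi293F stably expressing human ACE2) seeded overnight, then compound for 1 h plus 48 h at 37C. Viability as ATP content by luminescence; normalized to wells with cells and media-only wells.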

[11] = Primary qHTS to identify inhibitors of SARS-CoV-2 cell entry (AID 1645846; calls by dose curve; note: nearly all actives have a fitted effect of over 45% in size); settings: activity change, negative = inhibition: at 57.1 µM (top of the series) unless noted
Method in brief: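 Inhibition of spike-mediated entry was scored in human ACE2-transfected Expi293F cells. Particles were MLV-pseudotyped with Wuhan-Hu-1 S carrying a 19-aa C-terminal deletion; signal was luciferase after two days, scaled between spike PP and fusion-protein-free PP.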

[12] = VSVG counterscreen qHTS to identify inhibitors of SARS-CoV-2 cell entry (AID 1645847; calls by dose curve; note: potency is the fitted concentration of half-maximal effect; nearly all actives have a fitted effect of over 65% in size)
Method in brief: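 Luminescence from a luciferase reporter, normalised to bald particle and VSV-G pseudotyped particle wells, is the read-out. Cells are HEK293 expressing human ACE2, exposed to compound 1 h before a 48 h particle infection at 37 °C.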

[13] = tested on: Zika virus NS2B-NS3 protease; experiment: Primary screen GU AMC qHTS for Zika virus inhibitors (AID 1347154);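 note: 0% = no-inhibitor control and -100% = no-enzyme control; nearly all actives have a fitted effect of over 70% in size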
Method in brief: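 Unlinked Zika NS2B hydrophilic domain–NS3 protease complex at 25 nM in 10 mM Tris-HCl pH 8.0, 0.01% Tween 20, with an AMC peptide substrate. Fluorescence change (340/450 nm) over 15 min at room temperature, normalized to controls, fitted to 4-parameter Hill.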

[14] = Validation of Assay for Modulators of Lamin A Splicing (AID 1459; active = well fitted curve in the direction sought with a large enough effect in the signal ratio; the % refers to the signal ratio;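 note: cells exposed to compound for two days before reading; 0% is about no effect; ratio rise marks activators and ratio drop marks inhibitors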)
Method in brief: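 HeLa S3 lamin A-EGFP/DsRed2 stable clone, 600 cells/well, Opti-MEM 2% FBS; compounds by pin tool; 48 hrs, 37 °C/5% CO2; Acumen 488 nm scan, objects 10-100 um; GFP/RFP intensity ratio.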

[15] = target: DNA repair nuclease/redox regulator APEX1 (Homo sapiens) (UniProt P27695); experiment: qHTS Validation Assay for Inhibitors of the Human Apurinic/apyrimidinic Endonuclease 1 (APE1) (AID 1705;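 note: TAMRA fluorescence gain over two minutes as APE1 cuts a quenched THF abasic duplex; % is set by controls: 0 for no effect and ±100 for the full control effect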)
Method in brief: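 qHTS, 1536-well. APE1 + cpd 15 min RT → 50 nM TAMRA/BHQ-2 THF-abasic dsDNA substrate → kinetic fluorescence, 3 reads/60 s; delta(read3−read1) = reaction progress. No-enzyme buffer = negative control.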

[16] = Counterscreen for APE1 Inhibitors: Fluorescent Dye Displacement Validation Assay (AID 1707);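 note: plate controls were ThO with dsDNA and no compound for no effect and ThO without dsDNA for full effect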
Method in brief: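 Compounds are scored by their ability to displace Thiazole Orange (250 nM) from a 50 nM TAMRA-tagged duplex bearing a tetrahydrofuran abasic site. Buffer is 50 mM Tris-HCl pH7.5, 50mM NaCl, 2 mM MgCl2, 0.01% Tween-20.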

[17] = target: Endonuclease 4 (Escherichia coli (strain K12)) (UniProt P0A6C1); experiment: Counterscreen for APE1 Inhibitors: qHTS Validation Assay for Inhibitors of Endonuclease IV (AID 1708); note: % is set by controls: 0 for no effect and ±100 for the full control effect
Method in brief: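 Cleavage of a quenched abasic-site DNA duplex (50 nM, 5'-TAMRA, 3'-BHQ-2) by 2 nM enzyme is followed as fluorescence increase. Compounds are preincubated with enzyme 15 min at room temperature before substrate addition.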

[18] = qHTS for differential inhibitors of proliferation of Plasmodium falciparum line 3D7 (AID 1876);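 note: parasite growth measured after three days of culture; 0% = vehicle wells and -100% = reference inhibitor wells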
[19] = qHTS for differential inhibitors of proliferation of Plasmodium falciparum line D10 (AID 1877);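 note: parasites grown with compound for 72 h before DNA staining; plate controls were vehicle wells for no effect and reference inhibitor wells for full effect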
[20] = qHTS for differential inhibitors of proliferation of Plasmodium falciparum line Dd2 (AID 1882); settings: Potency: Plasmodium falciparum Dd2 proliferation inhibition;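 note: compound exposure of 72 h on infected erythrocytes; plate controls were DMSO vehicle for no effect and 0.29 µM artemisinin for full effect; nearly all actives have a fitted effect of over 65% in size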
Method in brief: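 SYBR Green I DNA fluorescence read-out, ex 485/em 535 nm. Signals were normalized to 0.29 uM artemisinin and DMSO wells, then corrected using vehicle-only plates flanking each stack. Parasite growth ran 72 h in erythrocytes before lysis.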

[21] = qHTS for differential inhibitors of proliferation of Plasmodium falciparum line HB3 (AID 1886); settings: Potency: Plasmodium falciparum HB3 proliferation inhibition;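 note: parasites grown with compound for 72 h before SYBR Green readout; plate controls were vehicle for no effect and reference inhibitor for full effect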
[22] = qHTS Assay for Modulators of Human Peripheral Myelin Protein 22 (PMP22) Expression/Activity (AID 1967; active = well fitted curve in the direction sought with a large enough effect in the signal ratio; the % refers to the signal ratio;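 note: 0% = untreated cells and 100% end not stated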)
Method in brief: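 Luminescence ratio of Pmp22 promoter-driven green luciferase to EF-alpha-driven red luciferase, in engineered mouse MSC80 Schwann cells, served as read-out. Compounds were incubated 24h; untreated cells defined 0% Activity; curves were classified by r2, magnitude and activity.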

[23] = target: Ferritin light chain (Equus caballus) (UniProt P02791); experiment: qHTS Validation Assay for Identification of Novel General Anesthetics (AID 2323); note: % is set by controls: 0 for no effect and ±100 for the full control effect
Ferritin light chain (Equus caballus), sequence (P02791 2-175 limits assumed): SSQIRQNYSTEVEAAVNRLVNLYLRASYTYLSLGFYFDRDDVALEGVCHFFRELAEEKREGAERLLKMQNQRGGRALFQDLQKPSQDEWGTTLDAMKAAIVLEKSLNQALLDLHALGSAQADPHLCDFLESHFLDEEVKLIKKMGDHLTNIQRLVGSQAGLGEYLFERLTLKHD
Method in brief: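 Fluorescence at 535 nm (excitation 380 nm) reported loss of 1-AMA binding to horse-spleen apoferritin (10 uM) in PBS with 50% saturated 1-aminoanthracene, after 10 min room-temperature incubation with compound; values from Hill fits of normalized response.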

[24] = target: ATP-dependent DNA helicase Q1 (Homo sapiens) (UniProt P46063); experiment: qHTS Validation Assay for Inhibitors of RecQ-Like Dna Helicase 1 (RECQ1) (AID 2353);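 note: plate controls were DMSO vehicle for no effect and enzyme-free control for full effect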
Method in brief: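 50 nM RECQ1T1 preincubated 15 min with compound in Tris pH 8.0 buffer with MgCl2, DTT, Tween-20 and 2.5 ug/ml poly(dI-dC); started with 200 nM TAMRA/BHQ-2 forked duplex and 2 mM ATP. Unwinding read as fluorescence (525/598 nm), two reads 2 h apart.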

[25] = Validation screen for inhibitors of Lassa infection (AID 463096; calls by dose curve; note: % is set by controls: 0 for no effect and ±100 for the full control effect)
[26] = Validation screen for small molecules that induce DNA re-replication in MCF 10A normal breast cells (AID 463097); note: 0% is about no effect; nearly all actives have a fitted effect of over 60% in size
Method in brief: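 Image-based qHTS: normal breast cells are incubated with compound for 48 hr, stained with Hoechst, and scanned for total nuclear fluorescence. Compounds raising the fraction of nuclei with elevated DNA content count as re-replication inducers.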

[27] = Quantitative high throughput screen for delayed death inhibitors of the malarial parasite plastid, 48 hour incubation (AID 488752); note: % is set by controls: 0 for no effect and ±100 for the full control effect; nearly all actives have a fitted effect of over 65% in size
Method in brief: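 One parasite generation (48 h, 37 C, 5% CO2) of luciferase-reporter P. falciparum in erythrocytes is run with test compound; decreased luminescence indicates inhibited growth.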

[28] = target: M-phase phosphoprotein 8 (Homo sapiens) (UniProt Q99549); experiment: qHTS Validation Assay for Inhibitors for MPP8 Chromodomain Interactions with Methylated Histone Tails (AID 488949); note: potency is the fitted concentration of half-maximal effect; nearly all actives have a fitted effect of over 55% in size
M-phase phosphoprotein 8 (Homo sapiens), sequence (Q99549 whole entry, looked up): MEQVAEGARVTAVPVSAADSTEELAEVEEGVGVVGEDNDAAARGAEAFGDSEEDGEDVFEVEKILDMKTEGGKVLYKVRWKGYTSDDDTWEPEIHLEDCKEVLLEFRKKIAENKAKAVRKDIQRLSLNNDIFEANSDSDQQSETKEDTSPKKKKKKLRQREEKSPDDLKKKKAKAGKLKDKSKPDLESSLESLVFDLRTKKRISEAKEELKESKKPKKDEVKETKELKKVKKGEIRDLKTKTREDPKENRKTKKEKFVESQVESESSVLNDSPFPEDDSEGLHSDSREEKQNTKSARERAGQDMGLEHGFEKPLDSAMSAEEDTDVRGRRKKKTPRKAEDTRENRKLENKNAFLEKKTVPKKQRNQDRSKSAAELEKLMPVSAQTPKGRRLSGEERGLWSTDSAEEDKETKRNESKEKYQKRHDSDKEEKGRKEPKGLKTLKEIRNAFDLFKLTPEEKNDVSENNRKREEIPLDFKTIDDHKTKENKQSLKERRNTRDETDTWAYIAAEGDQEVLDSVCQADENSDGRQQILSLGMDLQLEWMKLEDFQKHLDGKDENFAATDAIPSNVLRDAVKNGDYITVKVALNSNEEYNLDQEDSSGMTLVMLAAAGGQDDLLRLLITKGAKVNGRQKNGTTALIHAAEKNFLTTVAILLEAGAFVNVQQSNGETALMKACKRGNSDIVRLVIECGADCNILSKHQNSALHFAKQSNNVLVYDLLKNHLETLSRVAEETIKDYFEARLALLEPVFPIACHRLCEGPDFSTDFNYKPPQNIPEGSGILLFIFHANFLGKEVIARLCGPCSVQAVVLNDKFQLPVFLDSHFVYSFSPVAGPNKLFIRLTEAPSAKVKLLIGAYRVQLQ
Method in brief: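 50 nM MPP8 + 50 nM b-H3K9me3 peptide, PBS pH 7.4/0.01% Tween-20, 30 min RT; + cpd 30 min RT; + AlphaScreen donor/Ni-chelate acceptor beads 10 ug/mL final, 30 min dark; luminescence read.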

[29] = target: Transient receptor potential cation channel subfamily V member 1 (Homo sapiens) (UniProt Q8NER1); experiment: HTS Assay for Compounds that Act as Enhancers of the Vanilloid Receptor 1 (AID 488979); note: 0% is about no effect
Transient receptor potential cation channel subfamily V member 1 (Homo sapiens), sequence (Q8NER1 whole entry, looked up): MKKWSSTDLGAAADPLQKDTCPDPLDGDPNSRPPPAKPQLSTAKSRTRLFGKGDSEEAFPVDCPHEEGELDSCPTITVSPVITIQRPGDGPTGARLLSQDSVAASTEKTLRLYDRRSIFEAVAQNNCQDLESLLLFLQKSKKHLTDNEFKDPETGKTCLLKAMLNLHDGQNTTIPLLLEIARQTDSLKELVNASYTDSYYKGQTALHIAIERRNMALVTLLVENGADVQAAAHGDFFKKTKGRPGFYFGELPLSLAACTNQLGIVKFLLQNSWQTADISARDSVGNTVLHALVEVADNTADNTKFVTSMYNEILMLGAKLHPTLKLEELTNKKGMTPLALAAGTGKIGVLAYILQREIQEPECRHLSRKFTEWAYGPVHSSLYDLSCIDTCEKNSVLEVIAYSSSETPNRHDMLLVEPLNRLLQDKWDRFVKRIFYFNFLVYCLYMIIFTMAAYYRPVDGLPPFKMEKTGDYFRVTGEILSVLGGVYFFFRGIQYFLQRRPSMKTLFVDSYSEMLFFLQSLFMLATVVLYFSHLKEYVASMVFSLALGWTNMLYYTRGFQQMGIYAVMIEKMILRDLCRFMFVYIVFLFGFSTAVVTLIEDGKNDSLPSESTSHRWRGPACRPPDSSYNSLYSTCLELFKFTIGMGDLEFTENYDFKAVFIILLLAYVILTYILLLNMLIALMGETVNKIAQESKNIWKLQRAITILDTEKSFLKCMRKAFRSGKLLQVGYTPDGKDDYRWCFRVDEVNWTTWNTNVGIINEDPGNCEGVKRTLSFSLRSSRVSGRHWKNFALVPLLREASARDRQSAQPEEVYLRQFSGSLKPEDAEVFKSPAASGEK
Method in brief: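 TRPV1 cells loaded with Fluo-8 calcium dye; compound added and Ca2+ signal (ex 480/em 520 nm) followed 3 min, then capsaicin at EC20 added and read 2 more min to detect enhancement.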

[30] = target: Thyrotropin receptor (Homo sapiens) (UniProt P16473); experiment: qHTS Assay for Antagonists of the Thyroid Stimulating Hormone Receptor (AID 488980); note: 0% is about no effect
Thyrotropin receptor (Homo sapiens), sequence (P16473 whole entry, looked up): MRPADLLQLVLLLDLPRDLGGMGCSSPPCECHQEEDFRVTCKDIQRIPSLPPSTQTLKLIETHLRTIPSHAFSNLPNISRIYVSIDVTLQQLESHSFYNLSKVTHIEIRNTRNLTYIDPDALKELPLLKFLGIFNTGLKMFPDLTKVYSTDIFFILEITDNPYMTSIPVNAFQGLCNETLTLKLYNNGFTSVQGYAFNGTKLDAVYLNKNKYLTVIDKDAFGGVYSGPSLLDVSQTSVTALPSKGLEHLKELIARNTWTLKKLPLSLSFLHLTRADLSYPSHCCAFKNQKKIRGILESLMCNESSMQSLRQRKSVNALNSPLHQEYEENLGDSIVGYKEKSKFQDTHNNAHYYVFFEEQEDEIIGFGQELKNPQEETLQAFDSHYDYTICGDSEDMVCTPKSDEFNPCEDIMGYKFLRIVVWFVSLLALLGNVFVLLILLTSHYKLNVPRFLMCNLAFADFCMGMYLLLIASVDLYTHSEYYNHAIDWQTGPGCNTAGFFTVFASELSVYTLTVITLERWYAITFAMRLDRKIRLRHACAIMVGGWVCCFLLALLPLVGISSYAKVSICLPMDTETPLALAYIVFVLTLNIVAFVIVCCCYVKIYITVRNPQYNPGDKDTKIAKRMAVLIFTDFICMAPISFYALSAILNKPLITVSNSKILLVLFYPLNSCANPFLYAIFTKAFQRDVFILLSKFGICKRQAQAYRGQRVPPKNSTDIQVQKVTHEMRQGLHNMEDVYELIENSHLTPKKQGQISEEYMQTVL
Method in brief: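 Readout is cAMP by HTRF competition between cellular cAMP and cAMP-d2 for a cryptate-labelled antibody. Antagonism was assessed in TSHR-transfected HEK293 cells stimulated with 4 nM TSH (EC80, final) in the presence of RO 20-1724.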

[31] = target: Thyrotropin-releasing hormone receptor (Homo sapiens) (UniProt P34981); experiment: qHTS for Small Molecule Agonists and Allosteric Enhancers of Human TRH Receptor: Validation Screen for Agonists (AID 493127;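 active = calcium activation more than 3 SD above the typical response in the agonist read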;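 note: intracellular calcium rise by fluo-8 fluorescence before TRH EC20 addition; 0% is about no effect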); settings: TRH receptor agonist cell assay; at 2 µM; stronger effect = higher value
Thyrotropin-releasing hormone receptor (Homo sapiens), sequence (P34981 whole entry, looked up): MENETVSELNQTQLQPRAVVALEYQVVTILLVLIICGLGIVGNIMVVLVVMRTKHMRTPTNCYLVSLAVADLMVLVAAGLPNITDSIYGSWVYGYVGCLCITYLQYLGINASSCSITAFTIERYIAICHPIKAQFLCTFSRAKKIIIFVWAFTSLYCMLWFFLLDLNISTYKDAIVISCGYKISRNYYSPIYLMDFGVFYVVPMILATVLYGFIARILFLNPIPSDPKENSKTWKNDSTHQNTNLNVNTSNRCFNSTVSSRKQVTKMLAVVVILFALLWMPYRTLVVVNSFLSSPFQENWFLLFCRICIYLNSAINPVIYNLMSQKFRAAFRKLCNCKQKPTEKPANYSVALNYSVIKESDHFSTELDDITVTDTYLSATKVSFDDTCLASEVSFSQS
Method in brief: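 Gq-coupled calcium mobilization in TRHR cells after compound addition, monitored kinetically with fluo-8 dye on an FDSS reader.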

[32] = target: Galactokinase (Homo sapiens) (UniProt P51570); experiment: qHTS Validation Assay for Inhibitors of Human Galactokinase (GALK) (AID 493189); note: 0% is about no effect
Method in brief: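 5 nM GALK / 100 uM galactose / 35 uM ATP, 20 mM HEPES pH8.0, 5 mM MgCl2, 60 mM NaCl, 1 mM DTT, 0.01% BSA (final). RT 1 h; Kinase-Glo Plus luminescence.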

[33] = target: Voltage-gated inwardly rectifying potassium channel KCNH2 (Homo sapiens) (UniProt Q12809); experiment: qHTS Assay for Small Molecule Inhibitors of the Human hERG Channel Activity (AID 588834);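 note: top concentration of the series differs between compounds; % is set by controls: 0 for no effect and ±100 for the full control effect; lower thallium flux fluorescence means stronger hERG block; nearly all actives have a fitted effect of over 50% in size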
Voltage-gated inwardly rectifying potassium channel KCNH2 (Homo sapiens), sequence (Q12809 whole entry, looked up): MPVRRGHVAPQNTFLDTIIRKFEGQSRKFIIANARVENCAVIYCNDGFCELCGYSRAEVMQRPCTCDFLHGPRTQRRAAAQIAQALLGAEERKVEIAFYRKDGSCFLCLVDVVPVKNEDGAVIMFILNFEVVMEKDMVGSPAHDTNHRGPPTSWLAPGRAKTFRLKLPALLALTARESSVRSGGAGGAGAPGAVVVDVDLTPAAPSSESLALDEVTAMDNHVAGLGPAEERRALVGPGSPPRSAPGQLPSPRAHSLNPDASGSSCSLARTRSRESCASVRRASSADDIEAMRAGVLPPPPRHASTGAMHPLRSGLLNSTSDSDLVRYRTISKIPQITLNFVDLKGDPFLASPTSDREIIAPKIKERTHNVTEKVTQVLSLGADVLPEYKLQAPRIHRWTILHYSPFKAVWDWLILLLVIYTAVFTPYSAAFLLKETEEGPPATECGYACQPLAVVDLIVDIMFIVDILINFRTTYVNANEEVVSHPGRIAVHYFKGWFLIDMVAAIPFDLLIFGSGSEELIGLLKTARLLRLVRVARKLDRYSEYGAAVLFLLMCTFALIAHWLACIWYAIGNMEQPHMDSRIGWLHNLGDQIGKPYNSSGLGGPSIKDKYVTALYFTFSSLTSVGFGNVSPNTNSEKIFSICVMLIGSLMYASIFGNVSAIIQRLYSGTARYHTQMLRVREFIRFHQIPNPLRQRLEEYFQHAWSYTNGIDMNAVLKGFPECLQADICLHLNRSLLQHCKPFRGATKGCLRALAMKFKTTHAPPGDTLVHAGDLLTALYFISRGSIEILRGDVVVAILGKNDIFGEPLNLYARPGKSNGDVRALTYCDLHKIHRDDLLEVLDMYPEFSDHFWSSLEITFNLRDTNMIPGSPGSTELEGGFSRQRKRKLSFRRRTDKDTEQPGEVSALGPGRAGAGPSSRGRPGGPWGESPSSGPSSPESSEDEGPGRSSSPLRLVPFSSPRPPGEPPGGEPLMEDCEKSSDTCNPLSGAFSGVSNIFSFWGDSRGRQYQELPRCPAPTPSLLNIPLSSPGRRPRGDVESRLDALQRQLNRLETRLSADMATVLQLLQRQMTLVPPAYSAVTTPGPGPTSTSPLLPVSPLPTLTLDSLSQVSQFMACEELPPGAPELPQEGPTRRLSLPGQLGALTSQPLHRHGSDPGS
Method in brief: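 hERG-BacMam U2OS, 2000 cells/well; 0.7X FluxOR loading 1 hr RT dark; cpd ~10 min 37 °C; stim buffer; FDSS fluorescence 2 min @ 1 s; AC50 Hill fit.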

[34] = target: N-terminal Xaa-Pro-Lys N-methyltransferase 1 (Homo sapiens) (UniProt Q9BV86); experiment: qHTS Assay for Inhibitors of N-terminal methyltransferase 1 (NTMT1): LOPAC validation of the NTMT1 SAHH-coupled ThioGlo3 Assay (AID 1347143);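 note: SAH from peptide methylation measured as thiol fluorescence via SAHH coupling and ThioGlo3; % is set by controls: 0 for no effect and ±100 for the full control effect; nearly all actives have a fitted effect of over 70% in size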
N-terminal Xaa-Pro-Lys N-methyltransferase 1 (Homo sapiens), sequence (Q9BV86 whole entry, looked up): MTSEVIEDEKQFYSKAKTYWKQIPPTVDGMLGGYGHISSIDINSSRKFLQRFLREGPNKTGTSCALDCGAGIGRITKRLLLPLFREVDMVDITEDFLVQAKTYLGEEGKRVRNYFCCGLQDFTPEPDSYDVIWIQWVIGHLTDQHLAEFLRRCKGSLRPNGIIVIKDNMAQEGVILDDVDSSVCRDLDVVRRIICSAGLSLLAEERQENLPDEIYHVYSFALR
Method in brief: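 Recombinant human NTMT1 (125nM) was pre-incubated 1 min at room temperature with compounds over a concentration range, then a mix of 100uM SAM, 10uM SAHH and 15uM ThioGlo3 (concentrations in added reagent) was added. ThioGlo3 fluorescence (ex 340/em 450nm) after 30 min was normalized to the initial reading.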

COc1cc2c(cc1Cc1cccc(Cl)c1F)c(=O)c(C(=O)O)cn2[C@H](CO)C(C)C
-96.1% and -86.8%: activity change, negative = inhibition [11]
active: Potency [7] 12.6 µM | Potency [9] 0.0607 µM | Potency [12] 0.0171 µM
inactive: Potency [1] | Potency [2] | Potency [3] | Potency [4] | Potency [5] | outcome [6] | outcome [8] | Potency [10]

CNCC(N)C(=O)O (configuration not stated)
inactive: Potency [1] | Potency [2] | Potency [3] | Potency [4] | Potency [13]

CC(=O)OCC1=C(C(=O)[O-])N2C(=O)[C@@H](NC(=O)CCC[C@@H](N)C(=O)[O-])[C@H]2SC1.[Zn+2]
inactive: outcome [14] | Potency [15] | Potency [16] | outcome [17] | Potency [18] | Potency [19] | Potency [20] | Potency [21] | outcome [22] | outcome [23] | Potency [24] | Potency [25] | Potency [26] | Potency [27] | outcome [29] | outcome [30] | activation [31] 1.25% | outcome [32] | Potency [33] | Potency [1] | Potency [2] | Potency [3] | Potency [4] | outcome [34]
active: Potency [28] 44.7 µM

Reference: PubChem BioAssay (NCATS)
